The list is not random: actives were taken first. Their share in the collection is about 2.7%.
ANO1 activ: mouse TMEM16A channel activation, primary screen. Q8BHY3. HEK293 TMEM16A/YFP-H148Q/I152L, iodide quench fluorescence; stronger effect = lower value. B-score at 10 µM. 340,000 tested, 0.3% active;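 active = fluorescence-ratio B-score plate-corrected deviation score at least 3 library SD below zero, with starting fluorescence score within 5 deviations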;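 note: channel opened by trigger with iodide after compound preincubation; score built on the fluorescence ratio of max minus min over baseline; more negative score means more quench and so TMEM16A activation or potentiation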
TMEM16A inh: mouse TMEM16A channel inhibition, primary screen; Q8BHY3; HEK293 TMEM16A/YFP iodide influx fluorescence, ionomycin; normalized B-score (activity score, 25-100; higher = stronger inhibition) at 10 µM; 310,000 tested, 1.2% active;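 active = ratio plate-corrected score three or more library SD toward inhibition, starting fluorescence score within five deviations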;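 note: score derived from kinetic fluorescence span divided by baseline fluorescence per well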
CHT PAM: allosteric activators of human choline transporter CHT. CHT-expressing cells, membrane potential dye, choline EC20; stronger effect = higher value; LV-AA mutant CHT in HEK293 cells. 310,000 tested, 0.49% active. B-score at 10 µM. Q9GZV3;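 active = initial fluorescence not abnormally high and integrated response B-score, plate-corrected, over 3 SD above library mean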
IDE cell activ: boosts human insulin-degrading enzyme activity in HEK cells | FAbeta-B cleavage, fluorescence polarization; 0% vehicle, 100% cell-free pure enzyme wells | activation, % at 5.96 µM | 340,000 tested, 0.073% active;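 active = activation above the mean of all tested compounds plus 3 SD, set per screening campaign, cut at about 17% in these data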
Target sequence (P14735 whole entry, looked up): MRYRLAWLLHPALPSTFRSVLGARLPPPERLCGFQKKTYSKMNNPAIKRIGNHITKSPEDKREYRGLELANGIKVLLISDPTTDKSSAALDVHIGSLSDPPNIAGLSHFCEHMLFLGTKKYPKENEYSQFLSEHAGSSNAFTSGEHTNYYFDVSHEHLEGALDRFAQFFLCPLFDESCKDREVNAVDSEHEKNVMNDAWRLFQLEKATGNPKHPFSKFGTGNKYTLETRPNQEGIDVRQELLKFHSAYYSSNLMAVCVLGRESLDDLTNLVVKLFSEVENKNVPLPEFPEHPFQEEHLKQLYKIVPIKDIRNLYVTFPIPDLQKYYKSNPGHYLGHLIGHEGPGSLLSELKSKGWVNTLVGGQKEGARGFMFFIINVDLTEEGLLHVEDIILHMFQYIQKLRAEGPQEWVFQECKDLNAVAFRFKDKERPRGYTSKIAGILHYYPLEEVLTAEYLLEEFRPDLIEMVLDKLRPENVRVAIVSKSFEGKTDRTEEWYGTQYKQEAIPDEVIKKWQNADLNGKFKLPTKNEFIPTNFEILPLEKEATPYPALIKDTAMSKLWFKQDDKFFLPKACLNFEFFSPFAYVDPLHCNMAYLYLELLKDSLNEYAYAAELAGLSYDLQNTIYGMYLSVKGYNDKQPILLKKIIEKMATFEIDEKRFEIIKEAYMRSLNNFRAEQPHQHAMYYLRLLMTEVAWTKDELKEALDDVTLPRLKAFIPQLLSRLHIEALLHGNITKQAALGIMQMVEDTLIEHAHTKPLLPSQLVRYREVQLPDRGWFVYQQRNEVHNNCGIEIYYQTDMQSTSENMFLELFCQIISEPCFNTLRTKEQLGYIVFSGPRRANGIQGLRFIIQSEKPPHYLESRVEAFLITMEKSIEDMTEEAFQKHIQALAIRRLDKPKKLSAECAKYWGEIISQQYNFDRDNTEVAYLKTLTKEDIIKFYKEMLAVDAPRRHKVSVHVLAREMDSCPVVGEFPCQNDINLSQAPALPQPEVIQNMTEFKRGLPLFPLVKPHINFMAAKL
IDE cell inh: inhibits human insulin-degrading enzyme in HEK cells. P14735. inhibition, % at 5.59 µM. 320,000 tested, 0.41% active. AID 434962. FAbetaB cleavage, fluorescence polarization;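 active = percent inhibition above the average of all tested compounds plus 3 SD, set per screening campaign, cut at about 16% in these data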;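 note: IDE supplied by intact live HEK cells; FP after avidin binding of uncleaved biotin substrate so inhibition keeps polarization high; 0% = DMSO wells and 100% = 60 µM reference IDE inhibitor Ii1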
CHT inh: inhibitors of human choline transporter CHT; Q9GZV3; CHT-expressing cells, membrane potential dye, choline response; stronger effect = lower value; B-score at 10 µM; 310,000 tested, 0.86% active; AID 488975;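 active = B-score over 3 SD under the library average, and starting fluorescence ratio not unusually high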;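 note: choline stimulus applied at its EC90 after an EC20 pre-addition; B-score computed on integrated fluorescence ratio after choline addition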
CHT activ conf: human CHT activation, confirmatory screen | CHT-expressing cells, membrane potential dye fluorescence (FDSS); % of choline EC20–EC90 response window; HEK293 expressing CHT LV-AA mutant; choline added at its EC20 | activation, % at 10 µM | shares compounds with CHT PAM | 2,500 tested, 91% active;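 active = primary screen active, with duplicate mean activation above negative control mean plus 3 SD, cut at about 11% in these data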
HEK293 MP dye: CHT activator counter-screen hit in parental HEK293 cells. shares compounds with CHT PAM. membrane potential dye fluorescence (FDSS); measured after EC20 choline addition. ratio readout change at 10 µM, hits read low. 2,500 tested, 62% active;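 active = duplicate-averaged ratio beyond 3 SD from buffer wells, up or down, though filed actives are nearly all decreases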
Active calls of the source: *; i = inactive; nt = not tested or not shown.

SMILES | ANO1 activ | TMEM16A inh | CHT PAM | IDE cell activ | IDE cell inh | CHT inh | CHT activ conf | HEK293 MP dye
CCN(CC)CCNc1cc(C)nc2c1C(=O)C(=O)C=C2N1CCCCC1 | i | i | 7.33* | 1.3 | 4.0 | i | 64.5* | -66.1*
CC(C)CN(C(=O)CSc1nnc(-c2cccs2)n1N)c1c(N)n(Cc2ccccc2)c(=O)[nH]c1=O | i | i | 6.73* | 0.7 | 5.3 | i | 26.2* | i
CCCNc1cc(C)c(C#N)c2nc3ccccc3n12 | i | i | i | 4.0 | 0.4 | i | nt | nt
O=C1c2cccc3cccc(c23)C(=O)N1CCN1CCN(CC(O)COc2ccccc2)CC1 (centres undefined) | i | i | i | 1.9 | -0.8 | i | -1.1 | i
CCCCCN(C(=O)CCC(=O)OCC(=O)N1C(C)CCCC1C)c1c(N)n(CCCC)c(=O)[nH]c1=O (centres undefined) | i | i | i | 1.3 | 4.3 | i | nt | nt
C#CCOCCOCCOCCNc1nc(N2CCN(C(=O)[C@H](CCCCN)n3cc([C@@H](N)CC(C)C)nn3)CC2)nc(N2CCN(C(=O)[C@H](CCCCN)n3cc([C@@H](N)CC(C)C)nn3)CC2)n1 | i | i | i | -1.1 | 6.3 | i | 55.9* | -39.3*
COc1cccc(N2CCN(C(=O)c3ccc(CS(=O)c4ccccc4Cl)o3)CC2)c1 (centres undefined) | i | i | i | 0.2 | -0.7 | i | 50.2* | i
Cc1ccc2nc(-c3ccc(SCC(=O)O)nc3)[nH]c2c1 | i | i | i | 4.5 | -0.8 | i | nt | nt
O=C1c2cccc3cccc(c23)C(=O)N1CC1CCN(CC(O)COCc2ccc3c(c2)OCO3)CC1 (centres undefined) | i | i | i | 6.6 | -0.4 | i | 38.3* | -55.9*
CC(NC(=O)CCc1nnc(-c2ccc(-c3ccccc3)cc2)o1)c1nccs1 (centres undefined) | i | i | i | -7.3 | 7.9 | i | nt | nt
O=C(CS(=O)(=O)c1ccccc1)Nc1ncc([N+](=O)[O-])s1 | i | i | i | -1.0 | -0.9 | i | nt | nt
Cn1c(-c2ccccn2)[n+](C)c2ccccc21 | i | i | i | 1.1 | -3.4 | i | 44.0* | -36.9*
CC(C)CC(c1nnnn1C(C)C)N1CCN(c2cccc(Cl)c2)CC1 (centres undefined) | i | i | i | -2.2 | 2.6 | i | 25.9* | i
CCN(CC(=O)Nc1ccc(NC(C)=O)cc1)C(=O)c1cn(-c2ccccc2)nc1-c1cccs1 | i | nt | nt | 0.5 | nt | nt | nt | nt
c1ccc(-c2ccccc2OCCCN2CCCC2)cc1 | i | i | i | 2.4 | 5.4 | i | 1.9 | i
Cc1cc2nc3ccc(N(C)C)cc3nc2cc1N | i | i | i | -4.4 | 8.7 | i | 29.9* | -23.5*
Cc1cc(Cn2ccnc2)c(C)cc1Cn1ccnc1 | i | i | i | -5.2 | 1.2 | i | 45.1* | -40.8*
C=CCSc1nnc(N2C(=O)C(O)=C(C(=O)c3ccco3)C2c2ccccc2F)s1 (centres undefined) | i | i | i | 1.6 | 6.9 | i | nt | nt
CCN(CC)S(=O)(=O)c1cc(C(=O)Nc2cccnc2)ccc1Cl | i | i | i | 0.6 | 4.1 | i | nt | nt
O=C1c2nc3cc(-c4ccco4)[nH]n3c(=O)c2CN1Cc1ccccc1 | i | i | 6.97* | nt | 5.9 | i | 29.7* | -55.2*
CN(C(=O)COC(=O)CNC(=O)c1cccs1)c1c(N)n(Cc2ccccc2)c(=O)[nH]c1=O | i | nt | nt | 4.3 | -1.4 | nt | nt | nt
Clc1ccc(C[n+]2cc(-c3ccccc3)n3c2CCC3)cc1Cl | i | i | 7.84* | -0.3 | 6.6 | i | 18.2* | -27.4*
COc1ccc(OC)c(NC(=O)C2CCN(c3cc(-c4ccccc4)nc4ncnn34)CC2)c1 | i | i | i | -6.7 | 3.1 | i | nt | nt
CCOC(=O)c1c(CSc2ccsc2)n(C)c2cc(Br)c(O)c(CN(C)C)c12 | i | i | 6.79* | 8.1 | -2.3 | i | 40.3* | i
O=[N+]([O-])c1cccc(S(=O)(=O)NCc2ccncc2)c1 | i | i | i | 2.7 | -1.6 | i | nt | nt
SMILES | ANO1 activ | TMEM16A inh | CHT PAM | IDE cell activ | IDE cell inh | CHT inh | CHT activ conf | HEK293 MP dye
CCOC(=O)c1c(C)nc2ccccc2c1-c1ccccc1 | i | i | i | 0.5 | 2.7 | i | 15.9* | i
CC1CCN(C(=O)CSc2nc3ccccc3s2)CC1 | i | i | i | 3.3 | 5.2 | i | nt | nt
Cc1cc(NC(=O)c2cc(-c3cccc(Cl)c3)on2)no1 | i | i | i | 0.1 | 2.8 | i | nt | nt
Cc1ccc2nc(/C(C#N)=C\c3cc(O)ccc3[N+](=O)[O-])[nH]c2c1 | i | i | i | 6.0 | -0.5 | i | nt | nt
Cc1ccc(S(=O)(=O)Nc2nncs2)cc1 | i | i | 9.46* | 1.4 | -0.1 | i | -2.9 | i
CCOC(=O)C1C(C)N=C2SCC(=O)N2C1c1cccc(Br)c1 (centres undefined) | i | i | i | -1.6 | 8.9 | i | 6.4 | i
COc1ccc(C(=O)C(CCC(CNC(C)(C)C)C(=O)c2ccc(OC)cc2)CNC(C)(C)C)cc1 (centres undefined) | i | i | 6.56* | 4.0 | 0.3 | i | 28.4* | i
CCOC(=O)c1sc(NC(=O)CSc2nc3c(c(-c4ccc(OC)cc4)c2C#N)CCCC3)c(C#N)c1C | i | i | i | 1.4 | 0.1 | i | nt | nt
Cc1cccc(Cn2c(SCCN3CCCCC3)nc3c2c(=O)[nH]c(=O)n3C)c1 | i | i | 9.05* | 5.9 | 1.2 | i | 60.6* | -62.1*
COC(=O)c1c(C)nc2ccccc2c1-c1ccccc1 | i | i | i | -3.4 | 3.0 | i | nt | nt
CSc1ccc(-c2sc(Nc3ccccc3)n[n+]2-c2ccccc2)cc1 | i | i | 8.2* | 4.3 | 7.1 | i | 15.2* | i
CCCC(c1nnnn1Cc1ccco1)N1CCN(c2cc(Cl)ccc2C)CC1 (centres undefined) | i | i | 6.66* | 3.3 | 3.0 | i | 34.6* | i
COc1ccc(-c2nnc3ccc(SCC(=O)N4CCCCC4)nn23)cc1OC | i | i | i | -4.9 | -2.2 | i | 19.7* | i
CCOC(=O)c1sc2ncnc(N3CCN(CC)CC3)c2c1C | i | i | i | -5.2 | 2.8 | i | 45.2* | -43*
CCC(CC)COC(=O)C(C#N)c1nc2ccccc2nc1N1CCN(CC)CC1 (centres undefined) | i | i | i | 1.7 | -0.9 | i | 32.4* | -36.6*

Bioassay records from PubChem.
